# NS1 function inh: inhibitors of influenza NS1 protein function | Potency, µM (doses to about 46.1 µM), for inactives: top-dose activity, positive = more growth | 270,000 compounds, 0.4% hits; also: potency is read from the fitted curve at half-maximal effect; actives are rising curves; nearly all actives have a fitted effect of over 50% in size
#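 Compounds were scored for reversing the slow growth caused by influenza A NS1 in S. cerevisiae, measured by optical density at 600 nm. Assay medium contained 2% galactose at pH 6.0; NS1-free yeast of the same strain were the positive control.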
# SARS PLpro yeast: inhibitors of SARS-CoV papain-like protease in yeast | AID 485353 | S. cerevisiae expressing SARS-CoV PLpro, growth rescue | Potency, µM (titrated, usually from 32.9 µM), inactives show at the top dose activity, positive = growth rescue, actives largely listed as activators | 330,000 compounds, 0.19% hits; also: potency is read from the fitted curve at half-maximal effect; 0% is about no effect; nearly all actives have a fitted effect of over 55% in size
# Cycloheximide cs: affects cycloheximide protein synthesis inhibition readout, counter-screen; cell reporter, cycloheximide protein synthesis inhibition counterscreen; max response, %; AID 2314; 300,000 compounds, 12% hits; in the data active = max response mostly above about 13%, no sharp cut-off; inactive = mostly below about 14%; also: read at 38.3 µM for the half of the compounds with a filed dose; 0% is about no effect
# Shiga inhibitor: Shiga toxin inhibition; Vero cells, Shiga toxin protein synthesis inhibition reporter; inhibition, % at 38.7 µM; 290,000 compounds, 9.2% hits; in the data active = inhibition mostly above about 28%, no sharp cut-off; inactive = mostly below about 43%; also: 0% is about no effect
# Numbers without * were called inactive; ? = inconclusive; . = no result shown; + = active, no number. This is a sample that favours compounds with a hit; in the whole collection about 12% have one here. Unless noted, calls follow the shape of the full dose curve.
SMILES,NS1 function inh,SARS PLpro yeast,Cycloheximide cs,Shiga inhibitor
COc1ccc(S(=O)(=O)N(C)CC(=O)Nc2ccc(C(F)(F)F)cc2)cc1Cl,2.2%,-3.2%,-2.3,-9.3
O=C(c1ccc(-c2nc3ccccc3s2)o1)N1CCN(c2ccccc2O)CC1,-30.2%,-13.1%,37.0*,44.9
C=CCNC(=O)NC(=S)c1ccccc1,7.7%,-1.0%,22.6*,23.8
Cc1ccc(NC(=O)C2CCCN(c3nccc(C)n3)C2)c(C)c1 (centres undefined),-21.5%,-0.5%,-1.4,-6.7
CCSc1ncc(/C=N/Nc2ccccc2)n1C,-9.5%,-12.5%,29.2*,55.4*
CC(=O)Nc1c(-c2ccccc2)c2cc(Br)ccc2[nH]c1=O,5.7%,2.6%,0.6,-18.3
N#C/C(=C\c1ccc(O)cc1)C(=O)N1CCCC1,3.6%,0.3%,9.7,21.1
O=C(Nc1c2c(nn1-c1ccc(F)cc1)CS(=O)(=O)C2)C12CC3CC(CC(C3)C1)C2,-23.7%,6.8%,-2.3,7.7
CN(Cc1ccco1)c1ncnc2ccc(-c3cccc(Cl)c3)cc12,.,-12.5%,.,.
COc1ccc(-c2cn3cccnc3n2)cc1Br,-31.0%,-56.1%,14.9*,98.9*
O=C(OC(C(=O)NCc1ccccc1)c1ccccc1)c1ccco1 (centres undefined),-2.5%,2.1%,-4.3,-1.8
COc1ccc(C(=O)N2CCN(S(=O)(=O)c3ccc(Br)cc3)CC2)cc1,.,1.7%,.,.
Cc1nc2cc(NC(=O)NCCC3=CCCCC3)ccc2o1,4.9%,-5.1%,18.9*,56.6*
COc1ccc(/C=N/N2C(=O)C3C4C=CC(CC4)C3C2=O)c(OC)c1 (centres undefined),.,2.2%,45.3*,54.7*
CNC[C@H]1Oc2c(NC(=O)C3CC3)cccc2C(=O)N([C@H](C)CO)C[C@@H]1C,.,-20.8%,.,.
CC(O)[C@H]1CNC(=O)C(=O)N1CCc1cc(C(F)(F)F)cc(C(F)(F)F)c1 (some centres undefined),-4.6%,-0.4%,0.9,-7.1
CCC(Sc1nc(N)c(NC(=O)c2ccc(Br)o2)c(=O)[nH]1)C(=O)O (centres undefined),-8.8%,4.0%,7.9,-10.9
CC(=O)Nc1ncc(N=Nc2cccc(C(F)(F)F)c2)s1,-0.2%,-0.3%,1.1,13.5
O=C(Nc1ccc(Cl)c(Cl)c1)Nc1nccs1,-6.2%,-4.7%,33.5*,68.9*
O=C(NCC1CCCO1)c1cc(-c2ccc(F)cc2)no1 (centres undefined),-12.9%,1.8%,44.7*,96.5*
Cc1ccc([N+](=O)[O-])cc1NC(=O)C1CCCC1,-8.0%,-0.6%,-2.7,-11.8
CC1(C)S[C@@H]2[C@H](NC(=O)C3(N)CCCCC3)C(=O)N2[C@@H]1C(=O)O,-5.2%,.,.,.
O=C(NCc1ccccn1)c1ccc(Cl)cc1Cl,2.6%,-5.3%,28.4*,50.8*
CCOC(=O)/C=C/C(=O)OCC(=O)NCc1ccccc1,-41.0%,-20.7%,15.7*,9.4
O=S(=O)(c1ccc(Cl)c(NC(=S)N/N=C/c2ccc(O)cc2)c1)N1CCOCC1,21.8%,-6.4%,17.8*,15.3
SMILES,NS1 function inh,SARS PLpro yeast,Cycloheximide cs,Shiga inhibitor
CCc1nn2c(=O)cc(COC(=O)c3cc(Cl)c(OC)c(OC)c3)nc2s1,.,-2.7%,.,.
c1ccc(Oc2cc(-c3ccccc3)ncn2)cc1,-21.9%,5.3%,58.6*,127.1*
Cc1ncc(CN2CCN(C(C)C)C(CCO)C2)s1 (centres undefined),-1.2%,0.2%,-1.5,-8.9
O=C(N/N=C/c1c(O)n(Cc2ccc(F)cc2)c(=O)[nH]c1=O)c1ccccc1,7.9%,0.1%,29.5*,89.2*
CC(C)(C)NC(=O)CSc1nc2[nH]ncc2c(=O)[nH]1,.,0.1%,-2.4,8.8
Cc1cc(C)cc(NC(=O)CN2CCN(C(=O)c3cccs3)CC2)c1,.,3.8%,.,.
C=CCNC(=O)c1ccc(NC(=O)CC2SC(N3CCCC3)=NC2=O)cc1 (centres undefined),.,3.4%,.,.
COc1ccc(NC(=O)C2CCCO2)cc1 (centres undefined),5.7%,12.4%,16.4*,27.0
Cc1ccc(NC(=O)CNc2ccccc2N2CCCC2=O)cc1S(=O)(=O)N1CCCCC1,.,0.0%,.,.
Cn1cc([N+](=O)[O-])c(C(=O)Nc2ccc(-c3nc4ccccc4[nH]3)cc2)n1,5.8%,7.9%,32.2*,-2.8
O=C(CSc1nnc(-c2ccc(F)cc2)o1)Nc1ccc(S(=O)(=O)N2CCCC2)cc1,-2.4%,-0.3%,19.6*,42.1
CC(C)(C)C(=O)N1CCc2cc(-c3csc(N)n3)ccc21,-14.5%,-11.3%,5.8,27.2
CCC(NC(=O)c1cc(COc2ccc(C)nc2)on1)c1ccc(C)cc1 (centres undefined),18.5%,-1.2%,-2.6,-34.6
CC(=O)O[C@]1(C(C)=O)CC[C@H]2[C@@H]3C=CC4=CC(=O)C=C[C@]4(C)[C@H]3CC[C@@]21C,-2.7%,0.9%,-2.3,-2.0
Cc1cccc(-c2noc(CCC(=O)NCc3ccco3)n2)c1,-16.5%,-7.1%,6.8,17.3
COc1ccc(NC2=CC(=O)N(C)C2=O)cc1,?,-5.5%,20.6,+
CC(=O)n1nc(-c2ccc(Cl)cc2)nc1NCc1ccco1,-7.3%,9.4%,31.2*,49.8*
O=C(c1ccco1)N1N=C(c2ccc(Cl)cc2)CC1c1ccco1 (centres undefined),-13.6%,-2.5%,1.4,-4.4
Nc1ccc(NC(=O)NC2CCCCC2)cc1[N+](=O)[O-],9.4%,-0.1%,33.3*,64.5*
Cc1c(C(C)(C)C)s/c(=N/S(=O)(=O)c2ccccc2)n1C,28.2%,0.3%,5.4,5.1
Cc1ccsc1/C=C/c1ccc2cccc(O)c2n1,-179.5%,-16.2%,66.3*,72.4*
COc1ccccc1OCc1cc(C(=O)NCCN2CCCC(O)C2)no1 (centres undefined),-1.1%,3.2%,-2.3,4.1
Cc1cc(/C=C2\SC(=S)N(C)C2=O)c(C)n1-c1ccc(O)cc1,-37.7%,-4.6%,51.6*,69.6*
Cc1cc(C)c(C(=O)C(C)OC(=O)c2ccccn2)cc1C (centres undefined),-17.9%,1.9%,-3.0,0.2
CN(CCC#N)C(=O)COC(=O)c1ccc(Cl)c(S(=O)(=O)N(C)c2ccccc2)c1,-4.6%,-0.6%,1.8,-13.3
SMILES,NS1 function inh,SARS PLpro yeast,Cycloheximide cs,Shiga inhibitor
Cc1ccccc1C(=O)Nc1ccccc1-c1nnn(CC(=O)Nc2ccc3c(c2)OCCO3)n1,-0.1%,3.9%,38.3*,41.4
COc1ccc(CN(CC(=O)NCc2ccccc2)C(=O)CCC(=O)Nc2cc(C)ccn2)cc1,-4.7%,-0.4%,-5.3,22.0
COc1cccc(C(=O)n2c(SC)nc3cc4c(cc32)OCCO4)c1,-8.2%,-9.0%,17.1*,40.4
CN(C(=O)c1ccco1)c1nnc(-c2ccc(F)cc2)s1,-30.7%,-5.4%,50.9*,84.7*
CC(C)(C)C1c2[nH]c3ccccc3c2CCN1Cc1cccc(OCCO)c1 (centres undefined),2.0%,0.8%,10.7*,36.5
COc1ccc(-c2nnn(Cc3ccccc3)n2)cc1OC,-34.0%,5.2%,10.6*,.
O=C1NCCN/C1=C\C(=O)c1ccc(Br)cc1,-31.1%,-2.9%,44.9*,64.5*
O=c1c2ccccc2nc(/C=C/c2ccc3c(c2)OCO3)n1-c1ccccc1,-2.1%,4.1%,-1.9,8.8
O=C(NCc1ccccn1)Nc1cc(Cl)ccc1Cl,-1.7%,.,35.7,90.2*
CC(=O)OC(C#CCN1CCOCC1)c1ccccc1 (centres undefined),11.1%,.,0.9,-8.8
NC(=O)c1cc([N+](=O)[O-])c(Cl)cc1NCc1ccccn1,.,-8.6%,.,.

# Compound activity from PubChem.
